The values below come from PubChem BioAssay.

Experiment [1] has as its target Nuclear receptor coactivator 3 (Homo sapiens) (UniProt Q9Y6Q9). The experiment in a line: NCOA3 GAL4-fusion reporter inhibition – cell-based, luminescence, quadruplicate, confirmation (AID 588792;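 active = mean inhibition over 43.08%, the solvent-only control mean plus 3 SD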;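 also: 0% = DMSO treated cells and 100% = gossypol at 36 µM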). Conditions: HEK293 GAL4-SRC3 luciferase reporter, at 3.6 µM, active compounds read high.
For experiment [2], the system named is transactivating tegument protein VP16 (Human herpesvirus 1), Gal4-VP16 luciferase reporter. Kind of experiment: repression of VP16-driven luciferase reporter – cell-based, luminescence, high throughput, counter-screen for SRC3 inhibitor project (AID 588794). Conditions: mammalian cells, at 3.6 µM, active compounds read high.
Experiment [3] concerns the target Nuclear receptor coactivator 1 (Homo sapiens) (UniProt Q15788). The experiment in a line: NCOA1 GAL4-fusion reporter inhibition – cell-based, luminescence, quadruplicate, confirmation (AID 588820;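 active = mean inhibition above 46.68%, the untreated control wells mean plus 3 SD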;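 also: 0% = DMSO wells and 100% = gossypol 36 µM treated wells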). Conditions: HEK293 GAL4-SRC1 luciferase reporter, at 3.6 µM, active compounds read high.
Experiment [4] in a line: repression of VP16-driven luciferase reporter – cell-based, luminescence, high throughput, counter-screen for SRC1 inhibitor project (AID 588824; in the data active = inhibition above about 25%). Conditions: cell-based VP16 transactivation luciferase luminescence; at 3.6 µM; active compounds read high.
A short description of experiment [5]: StAR promoter reporter inhibitors, counter-screen for LRH-1 inverse agonist project, cell-based, luminescence, high throughput (AID 651611; in the data active = inhibition above about 28%). Conditions: StAR promoter luciferase reporter counterscreen, at 3.6 µM, active compounds read high.
The target in experiment [6] is Nuclear receptor subfamily 5 group A member 2 (Homo sapiens) (UniProt O00482). The experiment in a line: NR5A2 activity suppression in reporter cells – cell-based, luminescence, confirmation (AID 651613; in the data active = inhibition above about 42%;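 also: HEK293T cells co-transfected with LRH-1 and StAR promoter luciferase reporter; 0% = vehicle wells and 100% = parental cells lacking receptor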). Conditions: cell-based LRH-1 luciferase reporter, inverse agonism; at 3.6 µM; active compounds read high.
Experiment [7] concerns the target Steroidogenic factor 1 (Homo sapiens) (UniProt Q13285). Kind of experiment: inverse agonism at SF1 nuclear receptor – cell-based, luminescence, high throughput, counter-screen for LRH-1 inverse agonist project (AID 651614; in the data active = inhibition above about 44%;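 also: cells cotransfected with StAR promoter reporter and SF1 expression vector; 0% = vehicle on cells with receptor and 100% = vehicle on cells lacking receptor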). Conditions: cell-based SF1 luciferase reporter, at 3.6 µM, active compounds read high.
The nature of experiment [8]: compounds suppressing VP16-driven luciferase signal – cell-based, luminescence, high throughput, counter-screen for LRH-1 inverse agonist project (AID 651615; in the data active = inhibition above about 33%). Conditions: Gal4-VP16 luciferase reporter cells, at 3.6 µM, active compounds read high.

Unmarked numbers belong to inactive results. Activity calls are given as the source filed them. Rule as the data show it, unless noted: active = inhibition above about 30%; inactive = the rest.

Sequence of Steroidogenic factor 1 (Homo sapiens) (Q13285 whole entry, looked up, the tested form may be a part): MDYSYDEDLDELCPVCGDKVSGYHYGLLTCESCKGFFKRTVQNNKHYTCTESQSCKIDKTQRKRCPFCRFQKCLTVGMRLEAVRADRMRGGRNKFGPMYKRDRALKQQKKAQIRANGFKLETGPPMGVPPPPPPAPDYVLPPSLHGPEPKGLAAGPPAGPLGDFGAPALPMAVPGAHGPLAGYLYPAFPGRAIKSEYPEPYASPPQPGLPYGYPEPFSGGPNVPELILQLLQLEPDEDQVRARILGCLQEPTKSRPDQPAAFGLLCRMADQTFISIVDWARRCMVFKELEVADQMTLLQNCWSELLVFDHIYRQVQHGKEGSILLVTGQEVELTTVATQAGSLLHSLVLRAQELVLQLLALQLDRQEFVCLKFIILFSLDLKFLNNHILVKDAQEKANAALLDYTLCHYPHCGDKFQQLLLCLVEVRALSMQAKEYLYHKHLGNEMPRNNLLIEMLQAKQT
Sequence of Nuclear receptor coactivator 3 (Homo sapiens) (Q9Y6Q9 whole entry, looked up, the tested form may be a part): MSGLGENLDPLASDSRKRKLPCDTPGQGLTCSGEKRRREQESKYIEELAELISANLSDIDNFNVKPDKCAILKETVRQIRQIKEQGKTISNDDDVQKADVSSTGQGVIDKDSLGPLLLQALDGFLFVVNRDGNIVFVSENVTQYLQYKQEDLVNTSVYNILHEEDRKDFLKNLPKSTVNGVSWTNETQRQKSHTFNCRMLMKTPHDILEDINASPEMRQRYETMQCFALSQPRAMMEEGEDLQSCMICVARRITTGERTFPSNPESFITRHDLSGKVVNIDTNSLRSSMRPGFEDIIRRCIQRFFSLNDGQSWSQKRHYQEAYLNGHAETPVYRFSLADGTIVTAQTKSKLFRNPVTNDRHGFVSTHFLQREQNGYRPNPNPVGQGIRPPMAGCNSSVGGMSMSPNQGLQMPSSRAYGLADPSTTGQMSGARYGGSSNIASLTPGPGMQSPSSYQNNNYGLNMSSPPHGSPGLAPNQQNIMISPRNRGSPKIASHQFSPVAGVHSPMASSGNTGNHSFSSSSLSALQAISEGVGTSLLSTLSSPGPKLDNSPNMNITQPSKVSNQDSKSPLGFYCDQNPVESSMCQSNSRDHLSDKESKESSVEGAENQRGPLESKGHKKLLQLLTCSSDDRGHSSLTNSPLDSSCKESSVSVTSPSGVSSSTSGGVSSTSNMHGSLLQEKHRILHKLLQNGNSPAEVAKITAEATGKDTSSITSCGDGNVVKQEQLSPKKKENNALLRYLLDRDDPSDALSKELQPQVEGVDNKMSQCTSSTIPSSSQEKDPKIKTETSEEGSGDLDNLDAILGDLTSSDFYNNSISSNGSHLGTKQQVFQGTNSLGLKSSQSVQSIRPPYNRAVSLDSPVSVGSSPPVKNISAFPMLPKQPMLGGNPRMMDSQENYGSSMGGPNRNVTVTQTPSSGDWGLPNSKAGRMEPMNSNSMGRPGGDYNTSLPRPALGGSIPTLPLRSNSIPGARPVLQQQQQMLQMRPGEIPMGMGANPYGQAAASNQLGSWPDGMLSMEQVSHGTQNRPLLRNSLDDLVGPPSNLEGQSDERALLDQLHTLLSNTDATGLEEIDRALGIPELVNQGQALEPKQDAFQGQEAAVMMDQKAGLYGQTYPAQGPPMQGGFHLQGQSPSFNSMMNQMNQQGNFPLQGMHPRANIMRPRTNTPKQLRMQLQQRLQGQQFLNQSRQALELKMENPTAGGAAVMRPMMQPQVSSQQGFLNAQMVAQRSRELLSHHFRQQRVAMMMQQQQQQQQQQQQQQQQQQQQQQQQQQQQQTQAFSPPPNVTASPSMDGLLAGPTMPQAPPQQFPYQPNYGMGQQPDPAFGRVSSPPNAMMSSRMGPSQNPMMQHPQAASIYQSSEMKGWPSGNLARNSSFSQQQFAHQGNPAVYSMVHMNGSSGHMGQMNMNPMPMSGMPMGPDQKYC
Sequence of Nuclear receptor coactivator 1 (Homo sapiens) (Q15788 whole entry, looked up, the tested form may be a part): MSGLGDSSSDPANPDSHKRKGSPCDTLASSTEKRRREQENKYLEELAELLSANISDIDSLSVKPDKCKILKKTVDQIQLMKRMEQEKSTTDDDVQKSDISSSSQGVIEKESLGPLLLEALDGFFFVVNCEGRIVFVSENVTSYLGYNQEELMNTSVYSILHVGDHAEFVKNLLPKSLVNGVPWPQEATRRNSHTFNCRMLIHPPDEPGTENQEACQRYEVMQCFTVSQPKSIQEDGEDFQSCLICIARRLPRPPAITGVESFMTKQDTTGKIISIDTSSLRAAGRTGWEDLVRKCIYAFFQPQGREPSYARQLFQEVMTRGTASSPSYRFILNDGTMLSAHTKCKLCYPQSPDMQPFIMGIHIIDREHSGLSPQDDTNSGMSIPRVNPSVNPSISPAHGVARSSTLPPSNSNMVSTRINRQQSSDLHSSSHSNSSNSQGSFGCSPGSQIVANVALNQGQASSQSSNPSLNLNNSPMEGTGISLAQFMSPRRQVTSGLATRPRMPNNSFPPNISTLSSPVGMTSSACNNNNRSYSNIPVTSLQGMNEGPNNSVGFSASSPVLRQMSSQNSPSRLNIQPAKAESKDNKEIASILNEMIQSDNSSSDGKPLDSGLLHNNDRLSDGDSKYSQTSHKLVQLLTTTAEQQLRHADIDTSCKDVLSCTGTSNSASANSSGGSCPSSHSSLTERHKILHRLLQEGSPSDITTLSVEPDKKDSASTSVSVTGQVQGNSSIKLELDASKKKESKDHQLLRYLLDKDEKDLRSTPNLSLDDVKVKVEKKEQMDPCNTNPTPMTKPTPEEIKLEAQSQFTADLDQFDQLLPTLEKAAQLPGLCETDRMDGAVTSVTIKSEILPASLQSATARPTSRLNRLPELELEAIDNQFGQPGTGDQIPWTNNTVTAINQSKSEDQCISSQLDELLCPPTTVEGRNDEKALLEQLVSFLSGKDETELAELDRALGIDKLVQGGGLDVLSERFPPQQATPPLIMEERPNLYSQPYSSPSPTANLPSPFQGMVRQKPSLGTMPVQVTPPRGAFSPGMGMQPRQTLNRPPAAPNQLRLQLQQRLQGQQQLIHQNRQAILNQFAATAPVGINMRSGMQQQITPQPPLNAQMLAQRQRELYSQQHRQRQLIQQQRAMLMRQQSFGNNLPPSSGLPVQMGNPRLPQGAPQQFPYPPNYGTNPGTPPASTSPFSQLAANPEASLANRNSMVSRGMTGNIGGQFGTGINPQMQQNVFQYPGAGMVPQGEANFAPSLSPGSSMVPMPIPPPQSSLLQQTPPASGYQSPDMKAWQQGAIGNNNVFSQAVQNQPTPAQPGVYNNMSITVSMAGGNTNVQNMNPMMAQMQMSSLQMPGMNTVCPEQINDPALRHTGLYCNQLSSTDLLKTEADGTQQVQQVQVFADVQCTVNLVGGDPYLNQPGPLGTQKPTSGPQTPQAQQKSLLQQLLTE
Sequence of Nuclear receptor subfamily 5 group A member 2 (Homo sapiens) (O00482 whole entry, looked up): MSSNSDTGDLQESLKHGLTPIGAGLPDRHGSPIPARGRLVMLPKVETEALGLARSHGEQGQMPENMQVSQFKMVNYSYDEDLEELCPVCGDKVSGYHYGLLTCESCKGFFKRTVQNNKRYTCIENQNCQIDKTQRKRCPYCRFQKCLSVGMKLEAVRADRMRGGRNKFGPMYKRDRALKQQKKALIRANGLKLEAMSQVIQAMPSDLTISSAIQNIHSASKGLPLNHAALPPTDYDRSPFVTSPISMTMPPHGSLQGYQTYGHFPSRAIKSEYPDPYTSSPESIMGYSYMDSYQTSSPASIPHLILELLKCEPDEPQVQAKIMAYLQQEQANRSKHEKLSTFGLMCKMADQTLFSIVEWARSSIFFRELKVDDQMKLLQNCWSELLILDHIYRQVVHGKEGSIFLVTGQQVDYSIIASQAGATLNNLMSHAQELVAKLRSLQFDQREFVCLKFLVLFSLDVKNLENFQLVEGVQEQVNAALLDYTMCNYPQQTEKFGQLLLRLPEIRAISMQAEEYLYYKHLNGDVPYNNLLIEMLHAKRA

Take `CC1Cc2ccccc2N1c1ncnc(N)c1[N+](=O)[O-]` (stereo not drawn): the inhibition in experiment [1] is 84.3% (active); in experiment [2], 68% (active); in experiment [3], 81.5% (active); in experiment [4], 65.6% (active); in experiment [5], 39.9% (active); in experiment [6], 63.6% (active). Moreover, the inhibition in experiment [7] is 46.7% (active); in experiment [8], 82.4% (active).

For `CCCCCn1c2c(c(=N)c3ccccc31)CCC2`, the inhibition in experiment [1] was 45.1% (active); in experiment [2], 61.1% (active); in experiment [3], 32%; in experiment [4], 60% (active); in experiment [5] it was 44.3% (active); in experiment [6], 108% (active). Further, the inhibition was 83% (active) in experiment [7] and 90.9% (active) in experiment [8].

With `CC(C)CC(=NNC(=O)c1ccncc1)c1cc(Cl)ccc1O`, the inhibition was 80.1% (active) in experiment [1]; 72.5% (active) in experiment [2]; 65.2% (active) in experiment [3]; 78.7% (active) in experiment [4]; 88.6% (active) in experiment [5]; 101% (active) in experiment [6]. Besides, the inhibition in experiment [7] is 92.5% (active); in experiment [8] it was 85.7% (active).

As for `Cc1ccc2ccc3ccc(C)nc3c2n1`, the inhibition in experiment [1] was 42.1%; in experiment [2], 70.6% (active); in experiment [3] it was 44.8%; in experiment [4], 68.2% (active); in experiment [5], 77.2% (active); in experiment [6], 85.8% (active). Further, the figures for the inhibition in experiment [7] and in experiment [8] were 87.4% (active) and 68.9% (active), respectively.

Regarding `c1ccc(-c2ccc(-c3nc(-c4ccccn4)no3)cc2)cc1`, the inhibition in experiment [1] was 43.5% (active); in experiment [2], 35.9% (active); in experiment [3], -28.2%; in experiment [4], 39.4% (active); in experiment [5], 42.4% (active); in experiment [6], 13.6%. The results for the inhibition in experiment [7] and in experiment [8] were 54.8% (active) and 30.9% (active), respectively.

On to `Cc1cc(/C=N/n2cnnc2)c(C)n1-c1ccc(OCc2ccc(Cl)cc2Cl)cc1`, for which the inhibition was 19.7% in experiment [1]; 43.4% (active) in experiment [2]; 8.2% in experiment [3]; 37.6% (active) in experiment [4]; 36.5% (active) in experiment [5]; 67% (active) in experiment [6]. Besides, the inhibition was 68.7% (active) in experiment [7] and 62.3% (active) in experiment [8].

In the case of `Cc1cccc2sc(NNC(=O)c3ccc(S(=O)(=O)N4CC(C)CC(C)C4)cc3)nc12` (stereo not drawn), the inhibition was 31% in experiment [1]; 23.7% in experiment [2]; 32.8% in experiment [3]; 34% (active) in experiment [4]; 25% in experiment [5]; 45% (active) in experiment [6]. Further, the figures for the inhibition in experiment [7] and in experiment [8] were 36.2% and 40.9% (active), respectively.

Turning to `COc1ccc(NC(=O)c2sc(=O)n(Cc3ccc(F)c(Cl)c3)c2C)cc1OC`, the inhibition is 24.2% in experiment [1]; 61.6% (active) in experiment [2]; 18.5% in experiment [3]; 53.8% (active) in experiment [4]; 54.3% (active) in experiment [5]; 66.2% (active) in experiment [6]. The inhibition is 70.5% (active) in experiment [7] and 72.5% (active) in experiment [8].

Consider `CCN1/C(=C/c2ccc3cc(C)ccc3[n+]2CC)Sc2cc(C)c(C)cc21`, for which the inhibition is 38.9% in experiment [1]; 65.4% (active) in experiment [2]; 18.8% in experiment [3]; 58.4% (active) in experiment [4]; 55.6% (active) in experiment [5]; 87.4% (active) in experiment [6]. The inhibition in experiment [7] is 83.1% (active); in experiment [8] it was 75.5% (active).

Consider `Cc1ccc(S(=O)(=O)N(C)C)cc1NC(=O)c1cncc(Br)c1`, for which the inhibition in experiment [1] was 22.1%; in experiment [2], 5.79%; in experiment [3] it was 8.59%; in experiment [4], 0.1%; in experiment [5], 44.1% (active); in experiment [6], 43% (active). The figures for the inhibition in experiment [7] and in experiment [8] were 47.6% (active) and 19.7%, respectively.

Turning to `CN(Cc1ccccc1)C1=CC(=[N+]2CCCC2)CC(C)(C)C1`, the inhibition was 64.6% (active) in experiment [1]; 67.9% (active) in experiment [2]; 7.51% in experiment [3]; 63.1% (active) in experiment [4]; 44.2% (active) in experiment [5]; 109% (active) in experiment [6]. Also, the inhibition was 79.9% (active) in experiment [7] and 89.6% (active) in experiment [8].

Take `CC(=NNC(=S)N1CC2CCC(CC2)C1)c1ccccn1`: the inhibition was 35.5% in experiment [1]; 54.8% (active) in experiment [2]; 1.55% in experiment [3]; 49.8% (active) in experiment [4]; 59.4% (active) in experiment [5]; 98.3% (active) in experiment [6]. Besides, the results for the inhibition in experiment [7] and in experiment [8] were 77.3% (active) and 64.6% (active), respectively.

`CN(C)c1ccc(/C=C/c2ccc3ccccc3n2)cc1`: the inhibition was 33.3% in experiment [1]; 29% in experiment [2]; 0.35% in experiment [3]; 14.3% in experiment [4]; 55.6% (active) in experiment [5]; 59.3% (active) in experiment [6]. Also, the inhibition in experiment [7] was 72.4% (active); in experiment [8] it was 29.4%.

`CCC[N+]1(CC#CCC(c2ccccc2)c2ccccc2)CCCCC1`: the inhibition in experiment [1] was 28.8%; in experiment [2] it was 40.3% (active); in experiment [3] it was 21.4%; in experiment [4], 53.2% (active); in experiment [5], 24.2%; in experiment [6], 104% (active). Besides, the inhibition in experiment [7] was 67.9% (active); in experiment [8] it was 73.6% (active).

For `CCOc1ccccc1O[C@H](c1ccccc1)[C@H]1CNCCO1`, the inhibition in experiment [1] is 3.48%; in experiment [2] it was -0.26%; in experiment [3], -8.72%; in experiment [4], 1.35%; in experiment [5], 12.6%; in experiment [6], 8.61%. Further, the inhibition in experiment [7] is 13.7%; in experiment [8], 11.6%.

With `COc1ccccc1C(=O)Nc1nc(-c2ccc(S(=O)(=O)N3CCOCC3)cc2)cs1`, the inhibition in experiment [1] is 68% (active); in experiment [2], 82.1% (active); in experiment [3], 41.6%; in experiment [4], 74.5% (active); in experiment [5], 78.5% (active); in experiment [6], 98.4% (active). In addition, the inhibition in experiment [7] is 83.7% (active); in experiment [8], 92.2% (active).
